KB-3-1 cytotox = kills parental KB-3-1 adenocarcinoma cells | KB-3-1 viability, CellTiter-Glo ATP luminescence, 72 h | Potency, µM (series often up to 46.1 µM), hits mostly cytotoxic | hit rate 1.4% among 400,000 | AID 1347075; further: nearly all actives have a fitted effect of over 60% in size
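KB-3-1 cells, DMEM (no phenol red) + 10% FBS; compound by pin transfer, 72 h, 37 °C. Readout: CellTiter-Glo luminescence after 10 min. Data normalized, curve-fitted.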
HT1080 IDH1KD tx = toxicity to HT-1080 IDH1 knockdown cells (counter line); HT-1080 IDH1 knockdown viability, ATP luminescence, 48 h; Potency, µM (titrated, usually from 46.1 µM), most hits filed as cytotoxic; hit rate 2% among 360,000; AID 686971
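HT-1080-IDH1KD cells (IDH1 knocked down), 750/well in RPMI with 5% FBS, treated with compound 48 h at 37 degrees C. Viability by CellTiter-Glo luminescence, normalised to DMSO and no-cell wells; concentration-response curves classed.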
KB-V1 cytotox = KB-V1 MDR subline cytotoxicity; KB-V1 MDR cells viability, CellTiter-Glo, 72 h; Potency, µM (titrated, usually from 46.1 µM), actives largely listed as cytotoxic; hit rate 3.4% among 400,000; AID 1347076; further: nearly all actives have a fitted effect of over 60% in size
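In this primary screen, KB-V1 cells overexpressing P-gp are incubated with library compounds (lowest to highest concentration) for 72 h at 37 degrees C before a luminescent ATP viability read.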
TDP1 cell CPT = growth inhibition of DT40 Tdp1-/-;hTDP1 cells with camptothecin (screen for TDP1 inhibitors) | hit rate 12% among 420,000 | Potency, µM (series often up to 46.2 µM), actives largely listed as inhibitors | chicken DT40 Tdp1-/-;hTDP1 cells + 20 nM CPT, ATP luminescence, 48 h; further: nearly all actives have a fitted effect of over 55% in size
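Chicken DT40 Tdp1-/- cells complemented with human TDP1, 400 cells/well, exposed to compounds plus 20 nM camptothecin for at least 48 h at 37 C; viability read as ATP content by CellTiter-Glo luminescence.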
DT40 TDP1 no CPT = qHTS for Inhibitors of human tyrosyl-DNA phosphodiesterase 1 (TDP1): qHTS in cells in absence of CPT; hit rate 15% among 420,000; AID 686978, 2013; DT40 Tdp1-/- hTDP1 cells, no CPT, ATP luminescence, 48 h; Potency, µM (titrated, usually from 46.2 µM), actives largely listed as inhibitors; further: nearly all actives have a fitted effect of over 55% in size
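Readout: luminescence from CellTiter-Glo after 30 min in the dark at RT. Cells: DT40 Tdp1-/- with stable hTDP1, 400/well. Exposure: compounds alone, ≥48 hr, 37 °C.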
HT1080-NT tox = kills 2HG-producing HT-1080-NT fibrosarcoma cells; HT-1080-NT fibrosarcoma viability, CellTiter-Glo ATP luminescence, 48 h; Potency, µM (top dose mostly 46.1 µM), actives largely listed as cytotoxic; hit rate 1.6% among 360,000; AID 686970;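 further: NT is the 2HG producing partner of a matched IDH1 knockdown line; nearly all actives have a fitted effect of over 55% in size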
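Compounds were tested in concentration-response format on HT-1080-NT cells for 48 hours at 37 degrees C. Cell viability came from CellTiter-Glo luminescence; curves were classified by r2, response magnitude and activity.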
Hits are given with their value. Rows were chosen to be rich in hits. Some 19% of all compounds tested hit in one or more screens of this group. The call rests on the fitted dose curve; in most records, active means well fitted curve in the direction sought with a large enough effect; inconclusive means small, poorly fitted or top-dose-only effect, or another doubt; inactive means no such curve, though single readings can be large; an effect the other way counts as inactive or inconclusive.

What do the screens show for `Cc1cc(-c2n[nH]c(=S)n2/N=C/C=C/c2ccco2)n[nH]1`?
KB-3-1 cytotox: inactive; HT1080 IDH1KD tx: inactive; KB-V1 cytotox: inactive; TDP1 cell CPT: inactive; DT40 TDP1 no CPT: inactive; HT1080-NT tox: inactive

Results for Cc1nnc(N2CCCC(C(=O)Nc3ccccc3C(F)(F)F)C2)c2nn(-c3ccccc3)c(C)c12 (stereo not drawn) ?
KB-3-1 cytotox: inactive; KB-V1 cytotox: inactive; TDP1 cell CPT: 18µM; DT40 TDP1 no CPT: 18µM

Results for COc1ccc(CNC(=O)CN(C(=O)c2cc3sccc3n2C)C2CCCC2)cc1 ?
KB-3-1 cytotox: inactive; HT1080 IDH1KD tx: inactive; KB-V1 cytotox: inconclusive; TDP1 cell CPT: inconclusive; DT40 TDP1 no CPT: 13µM; HT1080-NT tox: inactive

Results for Cc1oc(-c2cccc(Cl)c2)nc1CN1CCCC(C(=O)NC(C)c2ccc3c(c2)OCCO3)C1 (stereo not drawn) ?
KB-3-1 cytotox: inconclusive; HT1080 IDH1KD tx: 16µM; KB-V1 cytotox: 26µM; TDP1 cell CPT: 21µM; DT40 TDP1 no CPT: 12µM; HT1080-NT tox: inconclusive

Results for CCOC(=O)c1c(C)c(C(=O)NC(C)COC)c(C)n1CC (stereo not drawn) ?
KB-3-1 cytotox: inactive; HT1080 IDH1KD tx: inactive; KB-V1 cytotox: inactive; TDP1 cell CPT: inactive; DT40 TDP1 no CPT: inactive; HT1080-NT tox: inactive

What do the screens show for `COc1ccccc1N=C1SC(C(=O)Nc2ccccc2OC)CC(=O)N1C` (stereo not drawn)?
TDP1 cell CPT: inactive; DT40 TDP1 no CPT: inactive

What do the screens show for `CCCCC[C@H](C)N1C[C@H](COCc2ccccc2)Oc2cc(N3CC[C@@H](O)C3)ccc2S1(=O)=O`?
KB-3-1 cytotox: inactive; HT1080 IDH1KD tx: inconclusive; KB-V1 cytotox: inactive; TDP1 cell CPT: inconclusive; DT40 TDP1 no CPT: inconclusive; HT1080-NT tox: inconclusive

What do the screens show for `N#Cc1ccc(-c2nc3c4ccccc4ccn3c2Cc2ccsc2)cc1`?
KB-3-1 cytotox: inactive; HT1080 IDH1KD tx: inactive; KB-V1 cytotox: inactive; TDP1 cell CPT: 13µM; DT40 TDP1 no CPT: 13µM; HT1080-NT tox: inactive

What do the screens show for `COc1ccccc1-c1c(C#N)c(N)nc2c1CCc1ccccc1-2`?
KB-3-1 cytotox: 13µM; HT1080 IDH1KD tx: 16.4µM; KB-V1 cytotox: 16.4µM; TDP1 cell CPT: 6.51µM; DT40 TDP1 no CPT: 6.51µM; HT1080-NT tox: 14.6µM

How did CCOC(=O)C1=CC[C@H]2c3c(c4ccccc4n3C)C[C@H]1N2C do in these assays?
KB-3-1 cytotox: inactive; HT1080 IDH1KD tx: inactive; KB-V1 cytotox: inactive; TDP1 cell CPT: 29µM; DT40 TDP1 no CPT: inconclusive; HT1080-NT tox: inactive

Results for CCn1c(SCC(=O)N2CCCC2)nnc1-c1ccco1 ?
KB-3-1 cytotox: inactive; HT1080 IDH1KD tx: inactive; KB-V1 cytotox: inactive; TDP1 cell CPT: inactive; DT40 TDP1 no CPT: inactive; HT1080-NT tox: inactive

What do the screens show for `Cc1cccc2sc(NC(=O)c3cc(S(=O)(=O)N(C)C)ccc3N3CCCC3)nc12`?
KB-3-1 cytotox: inactive; HT1080 IDH1KD tx: inactive; KB-V1 cytotox: inconclusive; TDP1 cell CPT: inconclusive; DT40 TDP1 no CPT: 18µM; HT1080-NT tox: inactive

How did COc1ccc(-c2cn3nc(N4CCC(C(=O)Nc5ccc(C)cc5)CC4)sc3n2)cc1 do in these assays?
KB-3-1 cytotox: inactive; KB-V1 cytotox: inactive; TDP1 cell CPT: inconclusive; DT40 TDP1 no CPT: 20.6µM

How did O=C(Cc1ccc(-c2ccccc2)cc1)NCc1cccnc1 do in these assays?
KB-3-1 cytotox: 15µM; HT1080 IDH1KD tx: 8.2µM; KB-V1 cytotox: inconclusive; TDP1 cell CPT: 2.9µM; DT40 TDP1 no CPT: 6.5µM; HT1080-NT tox: inconclusive

How did COC(=O)c1ccc2nc(-c3ccc(F)cc3)c(Cc3cccc(Cl)c3)n2c1 do in these assays?
KB-3-1 cytotox: inconclusive; HT1080 IDH1KD tx: inactive; KB-V1 cytotox: inconclusive; TDP1 cell CPT: inconclusive; DT40 TDP1 no CPT: 18µM; HT1080-NT tox: inactive

Results for COc1ccc(S(=O)(=O)N2CCN(C(=O)c3cccc(S(=O)(=O)N4CCCC4)c3)CC2)cc1 ?
KB-3-1 cytotox: inconclusive; HT1080 IDH1KD tx: inactive; KB-V1 cytotox: inactive; TDP1 cell CPT: inactive; DT40 TDP1 no CPT: inconclusive; HT1080-NT tox: inactive

What do the screens show for `COc1ccc(C)cc1NC(=O)CCC(=O)Nc1nnc(C2CCCCC2)s1`?
KB-3-1 cytotox: inactive; HT1080 IDH1KD tx: inactive; KB-V1 cytotox: inactive; TDP1 cell CPT: inactive; DT40 TDP1 no CPT: inactive; HT1080-NT tox: inactive

What do the screens show for `COc1cc2c(cc1OC)C(COc1ccccc1OC)N(C(=O)c1ccco1)CC2` (stereo not drawn)?
KB-3-1 cytotox: inactive; HT1080 IDH1KD tx: inactive; KB-V1 cytotox: inconclusive; TDP1 cell CPT: inactive; DT40 TDP1 no CPT: inactive; HT1080-NT tox: inactive

Screens from PubChem BioAssay.
